# Screening results: PubChem, National Center for Advancing Translational Sciences (NCATS)
# Only some compounds are listed: those with a hit (about 0.55% of all), similar ones and a draw of the others.
# TCR act = Activators of T cell receptors: qHTS campaign; AID 504894, 2011; Potency, µM (top dose mostly 9.22 µM), most hits filed as activators; primary human leukocytes, anti-CD3, IL-2 HTRF, 48 h; 330,000 tested, under 10 active
#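 Human primary leukocytes + a-CD3 beads + cpd, 48 hr; IL-2 in supernatant by HTRF (ex 320nm / em 665nm). No co-stimulatory signal supplied.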
# GRP78 ERSR act = qHTS for Inducers of the Endoplasmic Reticulum Stress Response (ERSR) in Human Glioma: qHTS; AID 602332, 2012; hit rate 0.02% among 420,000; Potency, µM, most hits filed as activators; U87-MG GRP78 promoter luciferase reporter, 16 h; note: series mostly up to about 76 µM; nearly all actives have a fitted effect of over 35% in size
#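 ERSR induction read as luciferase luminescence (Bright-Glo, 10 min at room temperature) in stably transfected human U87-MG glioma cells exposed to compounds for 16 h, using GRP78 as sensor.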
# RGS4 inhibitor = Inhibitors of Regulator of G Protein Signaling (RGS) 4: qHTS; Regulator of G-protein signaling 4 (Homo sapiens), P49798; Transcreener GDP fluorescence polarization, RGS4-accelerated GTP hydrolysis; Potency, µM (series often up to 114 µM), most hits filed as inhibitors; hit rate 0.039% among 390,000; note: nearly all actives have a fitted effect of over 75% in size
#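 MLSMR compounds (23 nl, pin-transferred) preincubated 10 min at room temperature with a 500nM (2x) first reagent, then RGS4 at 900nM (2x) plus Transcreener GDP mix added; fluorescence polarization (620/688 nm) read before and after 90 min at 30 °C.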
# TSHR antagonist = Antagonists of the Thyroid Stimulating Hormone Receptor: HTS campaign; Thyrotropin receptor (Homo sapiens), P16473; TSHR-expressing cells, TSH-stimulated cAMP HTRF, 2 h; stronger effect = lower value; activity change, negative = inhibition, % at 11.5 µM; hit rate 0.2% among 330,000;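 active = activity change below a set negative limit, meaning inhibition stronger than a set level, cut at about -70% in these data; inconclusive = activity change between two set negative limits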
# Target sequence (P16473 whole entry, looked up): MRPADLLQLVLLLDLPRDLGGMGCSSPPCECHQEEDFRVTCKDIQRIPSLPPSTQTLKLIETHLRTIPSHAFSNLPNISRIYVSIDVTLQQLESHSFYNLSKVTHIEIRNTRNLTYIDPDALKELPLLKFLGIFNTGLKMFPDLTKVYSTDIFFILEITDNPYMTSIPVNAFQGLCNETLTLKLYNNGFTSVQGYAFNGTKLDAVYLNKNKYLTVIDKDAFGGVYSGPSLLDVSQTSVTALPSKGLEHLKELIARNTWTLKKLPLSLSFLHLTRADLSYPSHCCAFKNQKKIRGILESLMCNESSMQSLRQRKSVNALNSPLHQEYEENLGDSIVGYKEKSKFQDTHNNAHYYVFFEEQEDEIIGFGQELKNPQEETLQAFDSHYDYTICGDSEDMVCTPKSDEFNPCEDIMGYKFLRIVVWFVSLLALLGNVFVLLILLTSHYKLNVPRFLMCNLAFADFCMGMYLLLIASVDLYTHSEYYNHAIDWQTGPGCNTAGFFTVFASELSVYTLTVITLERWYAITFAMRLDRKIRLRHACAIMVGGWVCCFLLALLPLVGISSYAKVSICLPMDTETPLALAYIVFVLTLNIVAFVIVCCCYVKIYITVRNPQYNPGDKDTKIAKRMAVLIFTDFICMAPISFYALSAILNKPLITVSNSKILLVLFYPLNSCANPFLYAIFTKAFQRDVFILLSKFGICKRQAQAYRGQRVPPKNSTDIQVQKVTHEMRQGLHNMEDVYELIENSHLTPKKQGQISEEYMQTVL
#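 TSHR-expressing cells were treated with compounds, then stimulated with TSH at EC80 (4nM final) for 2 hours at 37 deg C. Cellular cAMP was measured by HTRF competition between lysate cAMP and cAMP-d2 for a cryptate-labelled anti-cAMP antibody.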
# LDHA inh = qHTS assay for inhibitors of human lactate dehydrogenase | L-lactate dehydrogenase A chain (Homo sapiens), P00338 | purified LDHA, NADH/diaphorase-resazurin fluorescence; stronger effect = lower value | activity change, % (values are at about 110 or 230 µM) | hit rate 0.15% among 480,000; in the data active = activity change below about -30%; inconclusive = mostly about -25% to -30%
#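 Enzyme activity of human lactate dehydrogenase 5 (2 nM; 0.06 mM NADH, 0.2 mM pyruvate, 5 min, RT) is measured via a resazurin/diaphorase fluorescence readout of residual NADH.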
# Akt phos inh = HTS Assay for Inhibitors of Akt Phophorylation: Primary Screen | hit rate 0.32% among 360,000 | Neuro2A IGF-stimulated pAkt S473 HTRF, 20 min; stronger effect = lower value | activity change, % for hits at 50 µM; in the data active = activity change below about -80%; inconclusive = mostly about -51% to -80%
#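 Single-point screen (50 µM final compound) in Neuro2A cells stimulated 20 min with 6 nM IGF at 37 deg C. After lysis, Ser473-phosphorylated Akt read by HTRF (ex 330 nm, em 615/665 nm) as the 665/615 ratio.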
# A number is an active result; 0 = inactive; ? = inconclusive; - = not tested or not shown; ! = repeats disagree; [ ] = another dose, or the depositor's remark. Unless noted, calls come from the whole dose curve; as a rule, active = well fitted curve in the direction sought with a large enough effect; inconclusive = small, poorly fitted or top-dose-only effect, or another doubt; inactive = no such curve, though single readings can be large; an effect the other way counts as inactive or inconclusive.
SMILES,TCR act,GRP78 ERSR act,RGS4 inhibitor,TSHR antagonist,LDHA inh,Akt phos inh
Cn1nnnc1NCc1ccc(-c2ccccc2)o1,-,-,-,-,0,-
O=C(Nc1cc([N+](=O)[O-])ccc1O)c1cccc(C(=O)Nc2cc([N+](=O)[O-])ccc2O)c1,-,0,0,0,-35.0,0
COc1cc(NC(=O)c2ccc3c(c2)OCO3)ccc1NC(=O)C(C)C,0,0,?,0,0,-115%
CC(C)=CC(=O)CC1(C#N)C(N)=C(C=O)CC1(C#N)C#N (stereo not given),-,-,-,-,0,-
COc1cccc(NC(=O)c2ncoc2-c2ccc(C)s2)c1,-,-,-,-,0,-
CCc1ccc(OCC(=O)Nc2ccc3oc(-c4ccccc4)nc3c2)c(-n2cnnc2)c1,-,-,-,-,0,-
Cc1ccc(NC(=O)CN2CCN(c3ccc(C(F)(F)F)cn3)CC2)c(F)c1,-,-,-,-,0,-
COc1ccccc1C(=O)NCCC(=O)Nc1ccc(OC(F)(F)F)cc1,0,0,0,-95,0,0
CC(=O)Nc1c(C)noc1/C=C\c1ccc(S(=O)(=O)Nc2ccc(C)cc2)cc1,-,-,-,-,0,-
COc1cc(N)c(Cl)cc1C(=O)CCC1CCN(CCNS(C)(=O)=O)CC1,-,0,38µM!,-,-,-
COc1ccc(OCCN(C)CC(=O)Nc2ccccc2SC)cc1,0,0,0,0,0,0
COc1cccc(N(CC(=O)NC(C)c2ccccc2)S(C)(=O)=O)c1 (stereo not given),0,0,0,0,0,-119%
CC(C(=O)Nc1c(F)cccc1F)N1CCN(c2ccc(O)cc2)CC1 (stereo not given),-,-,-,-,0,-
COc1ccc(N2C(=O)CC(Cc3ccccc3)C2=O)cc1 (stereo not given),0,0,0,0,0,-89%
N#Cc1nccnc1S(=O)(=O)c1cccs1,0,0,0,-87,0,0
CCS(=O)(=O)N1CCCC(C(=O)NC2CCCCC2C)C1 (stereo not given),0,0,0,0,0,-110%
O=C1NC(=O)c2cc(Nc3ccccc3)c(Nc3ccccc3)cc21,-,0,18.9µM,0,0,-
COc1cccc(NC(=O)CN(C)CC(=O)Nc2ccc(C)cc2)c1,-,-,-,-,0,-
C[C@H]1CN([C@@H](C)CO)C(=O)c2cc(Br)cnc2O[C@@H]1CN(C)C(=O)CN(C)C,-,0,-,-,-37,0
O=C(c1cc(-c2ccco2)[nH]n1)N1CCN(c2ccc(N3CCOCC3)nn2)CC1,-,-,-,-,0,-
CN(C)/C=C(\C#N)C(=O)c1cccc(Oc2ccc(Br)cc2)c1,0,0,0,0,0,-112%
CSc1ccccc1NC(=O)CNCCCN1CCOCC1,0,0,0,0,-36,0
CCCCNC(=O)Cn1cnc2c(cnn2-c2ccc(C)c(C)c2)c1=O,-,0,0,0,0,-84%
COc1cccc(N2C(=O)CN(C3CCCCC3)[C@H]3CS(=O)(=O)C[C@H]32)c1,-,-,-,-,0,-
Cc1cc(N2CCOCC2)nc(SCC(=O)OCc2ccccc2)n1,0,0,0,0,0,0
SMILES,TCR act,GRP78 ERSR act,RGS4 inhibitor,TSHR antagonist,LDHA inh,Akt phos inh
CCOC(=O)c1nnc(-c2ccccc2)nc1Sc1ccccc1Cl,0,0,0,0,0,0
COc1ccc(CCC(=O)Nc2cc(Cl)ccc2N2CCN(C)CC2)cc1,0,0,0,0,0,-107.1%
O=C(c1ccco1)N1CCN(Cc2cccc(F)c2)CC1,0,0,0,0,-32,0
O=C(O)c1cnc(-c2ccccc2)nc1Sc1ccccc1Cl,-,0,0,0,-31,0
COc1cc(/C=C(/C#N)C(=O)c2ccccc2)ccc1OC(=O)c1ccc(F)cc1,-,-,-,-,0,-
CCOc1ccccc1NC(=O)c1nc(S(=O)(=O)Cc2cccc(C)c2)ncc1Cl,0,0,0,-83,0,0
O=[N+]([O-])c1ccc(N=Nc2c(Cl)cc(O)cc2Cl)cc1,0,0,0,-91,0,0
O=C(Nc1cccc2ccccc12)c1ccccc1,0,0,0,-82,0,0
COc1ccc(CC(=O)Nc2cc(Cl)ccc2N2CCCC2)cc1,0,0,0,0,0,0
Cc1nc2ccc(S(=O)(=O)NCC(=O)N3CCN(c4ccccn4)CC3)cc2s1,0,0,0,0,0,-117%
CCCCCCCCNC(=O)c1cccs1,-,-,-,-,0,-
COc1ccccc1CNC(=O)c1cc(Br)ccc1O,-,-,-,-,0,-
O=C(OCc1cc(=O)oc2cc3c(cc12)CCC3)C1CCCO1 (stereo not given),-,-,-,-,0,-
Cc1cc(C)c2c(C)c(C(=O)NCC(c3ccco3)N3CCCC3)oc2c1 (stereo not given),-,-,-,-,0,-
COc1ccc(N2C(N)=NC(N)=NC23CCCC3)cc1,0,0,0,0,0,-105.6%
Cc1nc2c(c(=O)n1CCC1=CCCCC1)c1nc3ccccc3nc1n2/N=C/c1ccccc1,0,0,0,0,0,0
CCC(NC(=O)Nc1nnc(C(F)(F)F)s1)(C(F)(F)F)C(F)(F)F,0,0,0,-87,0,0
CCOc1ccccc1CN1CCC(N2CCOCC2)CC1,0,0,0,0,-31.3,0
CCCCNC(=O)c1cc(-c2ccc(OC)cc2)nc2ccccc12,-,-,-,-,0,-
CS(=O)(=O)N(Cc1ccccc1)c1ccc(C(=O)N2CCN(c3cccc(Cl)c3)CC2)cc1,0,0,0,-92,0,0
NS(=O)(=O)c1cccs1,-,-,-,-,0,-
Cc1cccc(C)c1NC(=S)NCCc1ccc(O)c(O)c1,-,16µM,0,0,0,0
N#Cc1nc(-c2ccccc2F)oc1N1CCN(Cc2ccccc2)CC1,-,-,-,-,0,-
COc1ccc(-c2cc(Nc3ccccc3Cl)nc(C)n2)cc1,-,-,-,-,0,-
O=S(=O)(c1ccc(Cl)s1)N1CCN(C/C=C/c2ccccc2)CC1,0,0,0,0,0,0
SMILES,TCR act,GRP78 ERSR act,RGS4 inhibitor,TSHR antagonist,LDHA inh,Akt phos inh
CCCn1c(=O)c2ccc(C(=O)NC(C)CC)cc2n2c(SCc3ccccc3)nnc12 (stereo not given),-,-,-,-,0,-
CCC(=O)Nc1ccc2oc(-c3cccc4c(Cl)cccc34)nc2c1,-,-,-,-,0,-
CCC(C)NS(=O)(=O)c1ccc(OCC(=O)Nc2ccc(F)cc2F)cc1 (stereo not given),0,0,0,0,0,-110.9%
Cc1ccc(C)c(CSc2nnc([C@@H]3CCCN3)o2)c1,0,0,0,0,0,0
O=C1c2cccc3c([N+](=O)[O-])ccc(c23)C(=O)N1c1ccccn1,0,0,0[11.4 µM],0,0,0
C/C(=N\NC(=O)c1nnn(-c2nonc2N)c1-c1ccc(Cl)c(Cl)c1)c1ccncc1,0,0,0,-86.5,0,0
Cc1ccccc1NC(=O)Cc1nc(-c2c(N)n(C)c(=O)n(C)c2=O)cs1,-,-,-,-,0,-
